Drawing on PubChem BioAssay (NCI), this text covers growth for eight compounds.

Test systems include DU-145 prostate; K-562 leukemia; MALME-3M melanoma; MDA-MB-231 breast; RXF 393 renal; SF-268 CNS; SF-295 CNS; SF-539 CNS; UACC-257 melanoma; M14 melanoma; HCT-15 colon; HT29 colon; SNB-75 CNS; SNB-19 CNS; U251 CNS; PC-3 prostate; SK-MEL-5 melanoma; UACC-62 melanoma; LOX IMVI melanoma; SK-MEL-28 melanoma.
Common to all, as to assay: NCI-60 one-dose screen, 48 h (100 = growth as untreated, 0 = no growth, -100 = all killed)
Common to all, as to details: 10 µM unless noted

SMILES strings stand for the structures. About 83,000 compounds went through this panel and 20% of them were active in at least one assay; those are over-represented in the sample as a whole.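 Method: cells in 96-well plates; compound added at one concentration; 48 h incubation; percent growth measured; values under 10 scored active.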 Unmarked numbers belong to inactive results. Calls of active or inactive are those of the source.

Consider `COc1cc(Cl)c(C)cc1NC(=O)c1cc2ccccc2cc1O`, for which the growth in the assay on DU-145 prostate was 26.4%; in the assay with K-562 leukemia, 14.5%; in the assay with MALME-3M melanoma, -8.31% (active); in the assay with MDA-MB-231 breast it was -23.8% (active); in the assay with RXF 393 renal, 11.7%; in the assay on SF-268 CNS, 24%. Moreover, the growth in the assay on SF-295 CNS is -15.1% (active); with SF-539 CNS it was 22.1%; in the assay with UACC-257 melanoma, -1.4% (active); in the assay on M14 melanoma, 24.1%; in the assay with HCT-15 colon, 9.39% (active); in the assay with HT29 colon it was 37.8%. The growth with SNB-75 CNS is 21.4%; in the assay with SNB-19 CNS it was 23.1%; in the assay on U251 CNS it was 6.67% (active); in the assay on PC-3 prostate it was 2.12% (active); in the assay on SK-MEL-5 melanoma, -35.1% (active); in the assay on UACC-62 melanoma, 14.2%. Also, the growth in the assay on LOX IMVI melanoma is 2.44% (active); in the assay with SK-MEL-28 melanoma, 36.5%.

On to `O=C1/C=C/[C@@H](O)[C@@H]2C[C@@H](O)C[C@H]2/C=C/CCC[C@H](CCO)O1`, for which the growth was 16.6% in the assay with DU-145 prostate; 17.7% in the assay with K-562 leukemia; -11.4% (active) in the assay with MALME-3M melanoma; -83.1% (active) with MDA-MB-231 breast; -7.43% (active) in the assay with RXF 393 renal; 12.4% in the assay with SF-268 CNS. Further, the growth with SF-295 CNS is 12.1%; in the assay on SF-539 CNS, 31.7%; in the assay on UACC-257 melanoma it was 27%; with M14 melanoma it was 12.3%; with HCT-15 colon, 10%; in the assay with HT29 colon, -2.5% (active). In addition, the growth in the assay on SNB-75 CNS is 33.1%; in the assay on SNB-19 CNS, 31.4%; in the assay on U251 CNS, 20.7%; in the assay with PC-3 prostate it was 19.6%; in the assay with SK-MEL-5 melanoma it was -94.6% (active); in the assay with UACC-62 melanoma, 25.3%. Moreover, the growth is -61.4% (active) in the assay with LOX IMVI melanoma and -3.47% (active) in the assay on SK-MEL-28 melanoma.

`CC1(C)[C@@H](O[C@@H]2OC[C@@H](O[C@@H]3O[C@H](CO)[C@@H](O)[C@H](O)[C@H]3O[C@@H]3OC[C@@H](O)[C@H](O)[C@H]3O)[C@H](O)[C@H]2O[C@@H]2O[C@H](CO)[C@@H](O)[C@H](O)[C@H]2O)CC[C@]2(C)[C@H]3CC[C@]45OC[C@@]6(CC[C@](C)(C=O)C[C@H]64)[C@H](O)C[C@@]5(C)[C@]3(C)CC[C@@H]12`: the growth was -82.1% (active) in the assay with DU-145 prostate; -18% (active) in the assay with K-562 leukemia; -79.8% (active) in the assay on MALME-3M melanoma; -59.5% (active) in the assay with MDA-MB-231 breast; -77.2% (active) in the assay with RXF 393 renal; -55.1% (active) with SF-268 CNS. Moreover, the growth with SF-295 CNS was -89% (active); in the assay on SF-539 CNS it was -22.6% (active); with UACC-257 melanoma, -87.1% (active); in the assay with M14 melanoma, -85% (active); in the assay with HCT-15 colon, -46.4% (active); in the assay with HT29 colon, -85.3% (active). Moreover, the growth in the assay with SNB-75 CNS is -78.5% (active); in the assay with SNB-19 CNS, -68.4% (active); in the assay on U251 CNS, -89.8% (active); in the assay on PC-3 prostate, -85.1% (active); with SK-MEL-5 melanoma, -27.7% (active); in the assay on UACC-62 melanoma, -71.8% (active). In addition, the growth in the assay with LOX IMVI melanoma was -73.2% (active); in the assay on SK-MEL-28 melanoma, -76.4% (active).

Regarding `COc1ccc(-c2cc(-c3ccccc3)nc(N3CCN(CCNc4ccnc5cc(Cl)ccc45)CC3)n2)cc1`, the growth is -33.4% (active) in the assay with DU-145 prostate; 0.988% (active) with K-562 leukemia; -87.7% (active) in the assay on MALME-3M melanoma; -82.4% (active) in the assay with MDA-MB-231 breast; -34.7% (active) with RXF 393 renal; -15.1% (active) with SF-268 CNS. In addition, the growth with SF-295 CNS was 82.7%; with SF-539 CNS, -40% (active); in the assay on UACC-257 melanoma, -84.5% (active); in the assay with M14 melanoma, -70.9% (active); with HCT-15 colon it was -82% (active); with HT29 colon it was -67.6% (active). For the same compound, the growth in the assay with SNB-75 CNS was 83.6%; with SNB-19 CNS, 72.7%; with U251 CNS, 0.46% (active); with PC-3 prostate, 32.4%; in the assay on SK-MEL-5 melanoma it was -98.6% (active); in the assay on UACC-62 melanoma, 62.2%. For the same compound, the growth with LOX IMVI melanoma is -95.1% (active); in the assay on SK-MEL-28 melanoma, -93.1% (active).

`COc1ccc2c(c1)CCc1[nH]nc(-c3cc(OC)c(OC)c(OC)c3)c1-2`: the growth in the assay on DU-145 prostate was 7.06% (active); in the assay on K-562 leukemia it was 7.23% (active); with MALME-3M melanoma it was 69.8%; with MDA-MB-231 breast, 19.2%; in the assay with RXF 393 renal, 22.6%; with SF-268 CNS, 17.8%. Besides, the growth with SF-295 CNS was 1.46% (active); with SF-539 CNS, 0.378% (active); in the assay with UACC-257 melanoma it was 38.2%; in the assay with M14 melanoma, 4.46% (active); in the assay on HCT-15 colon, 10.3%; in the assay with HT29 colon it was 0.652% (active). For the same compound, the growth in the assay with SNB-75 CNS is 36.7%; in the assay on SNB-19 CNS it was 28.7%; in the assay with U251 CNS, 5.42% (active); in the assay with PC-3 prostate it was 12.6%; in the assay with SK-MEL-5 melanoma it was -54.2% (active); in the assay on UACC-62 melanoma, 28.8%. The values for the growth with LOX IMVI melanoma and in the assay with SK-MEL-28 melanoma were 5.34% (active) and 58%, respectively.

With `CCN1C2CCC1/C(=C\c1ccc(F)cc1)C(=O)/C2=C/c1ccc(F)cc1`, the growth was 9.04% (active) with DU-145 prostate; 20.5% in the assay with K-562 leukemia; 55.7% with MALME-3M melanoma; 62.5% in the assay on MDA-MB-231 breast; 57.9% in the assay on RXF 393 renal; 38.4% with SF-268 CNS. For the same compound, the growth with SF-295 CNS is 36.3%; with SF-539 CNS, 51.8%; in the assay with UACC-257 melanoma, 50.8%; in the assay on M14 melanoma, 35.9%; in the assay on HCT-15 colon it was 30.4%; in the assay on HT29 colon, 23.7%. The growth was 40.6% with SNB-75 CNS; 51% with SNB-19 CNS; 21.2% in the assay on U251 CNS; 38.5% in the assay with PC-3 prostate; 48.2% in the assay with SK-MEL-5 melanoma; 35.7% in the assay on UACC-62 melanoma. In addition, the growth in the assay on LOX IMVI melanoma is 19.7%; in the assay with SK-MEL-28 melanoma, 72.5%.

For the compound `Oc1c(CN2CCCC2)cc(CSCc2ccccc2)c2cccnc12`, the growth in the assay with DU-145 prostate is 22.6%; in the assay on K-562 leukemia, 11%; in the assay on MALME-3M melanoma, -2.43% (active); in the assay on MDA-MB-231 breast, 26.4%; in the assay with RXF 393 renal, 31.3%; in the assay with SF-268 CNS it was 11.9%. Also, the growth in the assay on SF-295 CNS is 5.5% (active); in the assay on SF-539 CNS, -26.2% (active); with UACC-257 melanoma it was -16.7% (active); in the assay on M14 melanoma, -3.2% (active); in the assay on HCT-15 colon it was -39.3% (active); in the assay on HT29 colon, 91%. The growth in the assay with SNB-75 CNS was 24.6%; in the assay with SNB-19 CNS, 23.9%; in the assay on U251 CNS it was -1.52% (active); in the assay with PC-3 prostate, 20.8%; with SK-MEL-5 melanoma, -26.3% (active); with UACC-62 melanoma, -19.5% (active). Moreover, the growth in the assay on LOX IMVI melanoma is 2.24% (active); in the assay on SK-MEL-28 melanoma, 23.8%.

As for `Oc1c(CN2CCOCC2)cc(COCc2ccccc2)c2cccnc12`, the growth in the assay on DU-145 prostate is 38%; in the assay with K-562 leukemia, 14.8%; in the assay on MALME-3M melanoma, 21.2%; with MDA-MB-231 breast it was 43.1%; with RXF 393 renal, 58.5%; with SF-268 CNS, 23.7%. The growth was 30.8% with SF-295 CNS; 4.65% (active) in the assay on SF-539 CNS; -9.19% (active) in the assay on UACC-257 melanoma; 12% with M14 melanoma; 20.5% in the assay on HCT-15 colon; 88.2% in the assay with HT29 colon. For the same compound, the growth in the assay on SNB-75 CNS is 49.5%; in the assay with SNB-19 CNS, 35.7%; in the assay with U251 CNS, 11%; in the assay on PC-3 prostate, 31.4%; in the assay on SK-MEL-5 melanoma, -12.3% (active); in the assay with UACC-62 melanoma it was -25.7% (active). The growth was 12.5% with LOX IMVI melanoma and 36.3% with SK-MEL-28 melanoma.
